HCV inh: qHTS Assay for Inhibitors of Hepatitis C Virus (HCV); Huh7.5.1 HCVcc-Cre infection, luciferase reporter, 44 h; Potency, µM (doses to about 41.8 µM), without a hit: at the top dose activity change, negative = inhibition, most hits filed as inhibitors; 340,000 tested, 3.4% active; AID 651820, 2012; active = well fitted inhibition curve with a large enough effect; inconclusive = small, poorly fitted or top-dose-only effect, or another doubt; inactive = no such curve, though single readings can be large or run the other way; also: potency is read from the fitted curve at half-maximal effect
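Whole-lifecycle infectious HCVcc-Cre system; cells 1,000/well, compound then virus (~0.5 moi) added 4 h after plating, 44 h culture. Luciferase read 15 sec following 15 min substrate incubation, room temp.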
Vaccinia Venus: qHTS for Stage-Specific Inhibitors of Vaccinia Orthopoxvirus: Venus Reporter Primary qHTS. Vaccinia virus Venus reporter expression, fluorescence. Potency, µM (highest dose often 36.5 µM), for the others: top-dose activity change, negative = inhibition, actives largely listed as inhibitors. 330,000 tested, 0.46% active; calls by dose curve; tested in A549 cells; also: potency is read from the fitted curve at half-maximal effect; nearly all actives have a fitted effect of over 30% in size
HCMV inh: qHTS Assay for inhibitors of the human cytomegalovirus (HCMV). HFF cells, HCMV-luciferase reporter, 72 h; stronger effect = lower value. 410,000 tested, 4.5% active. activity change, negative = inhibition, % at 57.5 µM; in the data active = activity change below about -60%; inconclusive = no clear call, values can overlap the other calls; inactive = above about -39%
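Human foreskin fibroblasts infected with luciferase-reporter HCMV at MOI 1 PFU/cell, compounds at two doses. Luciferase measured 72 h post infection; normalized to buffer-only basal and Salinomycin (10uM) controls.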
FMDV antiviral: High Throughput Screening for Foot and Mouth Disease Virus Antivirals; 410,000 tested, 1.2% active; FMDV antiviral cell-based qHTS; Potency, µM (doses to about 57.9 µM), without a hit: top-dose activity change, negative = inhibition, usual class: inhibitors; calls by dose curve; tested in HEK293T cells; also: read-out not given here; potency is read from the fitted curve at half-maximal effect; nearly all actives have a fitted effect of over 45% in size
Vaccinia mCherry: qHTS for Stage-Specific Inhibitors of Vaccinia Orthopoxvirus: mCherry Reporter Primary qHTS; AID 720579, 2013; Potency, µM (doses to about 36.5 µM), without a hit: at the highest dose activity change, negative = inhibition, usual class: inhibitors; 310,000 tested, 0.63% active; Vaccinia virus mCherry reporter infection, fluorescence; calls by dose curve; tested in A549 cells; also: potency is read from the fitted curve at half-maximal effect; nearly all actives have a fitted effect of over 35% in size
Active calls of the source: *. An excerpt weighted towards active compounds, which were near 7.3% of everything screened. % is scaled to controls: 0 for no effect and ±100 for the full control effect.

How did Cc1cccc(Sc2c([N+](=O)[O-])ncn2C)n1 do in these assays?
HCV inh: -6%; HCMV inh: 20; FMDV antiviral: -12%

How did O=C(Nc1ccc2ccccc2c1)c1ccc(Br)o1 do in these assays?
HCV inh: -30%; Vaccinia Venus: 5%; HCMV inh: 53; FMDV antiviral: 10%; Vaccinia mCherry: inconclusive

Results for Cc1nn(CCCC(=O)NCc2cccc(Cl)c2)c(=O)c2c1sc1ccccc12 ?
Vaccinia Venus: -11%; HCMV inh: -32; FMDV antiviral: -15%; Vaccinia mCherry: -9%

Results for Cc1ccccc1C(=O)N1CCN(c2ccc([N+](=O)[O-])c(NCc3cccnc3)c2)CC1 ?
HCV inh: inconclusive; Vaccinia Venus: -16%; HCMV inh: inconclusive; FMDV antiviral: inconclusive; Vaccinia mCherry: -29%

Results for COc1cc2c(c(OC)c1OC)-c1ccc(O)c(=O)cc1C(NC(C)=O)CC2 (stereo unspecified) ?
HCV inh: 14%; Vaccinia Venus: inconclusive; FMDV antiviral: -8%; Vaccinia mCherry: -21%

Results for COc1ccc(-n2c(/C=C3/C(=O)Nc4ccccc43)nc3ccccc3c2=O)cc1 ?
HCV inh: 1%; Vaccinia Venus: -6%; HCMV inh: inconclusive; FMDV antiviral: inconclusive; Vaccinia mCherry: inactive

What do the screens show for `CC(=O)c1ccc(OCCCC(=O)NC2CCCc3ccccc32)cc1` (stereo unspecified)?
HCV inh: inconclusive; Vaccinia Venus: -13%; HCMV inh: -86*; FMDV antiviral: -1%; Vaccinia mCherry: inactive

Results for COc1ccc(C(=O)N/N=C/c2ccc(OC)c(CN3CCCc4ccccc43)c2)cc1 ?
HCV inh: 6.3µM*; Vaccinia Venus: -5%; HCMV inh: inconclusive; FMDV antiviral: -11%; Vaccinia mCherry: -11%

What do the screens show for `O=C(NCC1CCCO1)C1CCN(C2CCN(CCCC3CCCC3)CC2)CC1` (stereo unspecified)?
HCV inh: 10µM*; HCMV inh: 5; FMDV antiviral: -21%

What do the screens show for `COc1ccc(OCC(=O)Nc2ccccc2C(=O)OCc2cc(=O)n3nc(C)sc3n2)cc1`?
Vaccinia Venus: -12%; HCMV inh: -22; FMDV antiviral: 20µM*; Vaccinia mCherry: -16%

How did COC(=O)c1ccc(NC(=O)N2CCC(CN3CCc4ccccc4C3)CC2)cc1 do in these assays?
Vaccinia Venus: -13%; HCMV inh: 35; FMDV antiviral: 20%; Vaccinia mCherry: -8%

Results for Cc1c(N2CCCC2)cc2c(c1NC(=O)c1ccccc1Cl)C(C)(C)CC2(C)C ?
HCV inh: 25µM*; Vaccinia Venus: -7%; HCMV inh: 13; FMDV antiviral: -11%; Vaccinia mCherry: -1%

How did N#CC(=C1C=CC(=NO)C(Cl)=C1)c1ccc(Cl)cc1 do in these assays?
HCV inh: 6%; Vaccinia Venus: -9%; HCMV inh: -74*; FMDV antiviral: -15%; Vaccinia mCherry: -7%

What do the screens show for `NS(=O)(=O)c1ccc(CCNC(=O)c2cc(-c3ccc(Br)cc3)nc3ccccc23)cc1`?
HCV inh: inconclusive; Vaccinia Venus: inconclusive; HCMV inh: -88*; FMDV antiviral: 12%; Vaccinia mCherry: -1%

What do the screens show for `CCNC(=S)N/N=C/c1ccccc1[N+](=O)[O-]`?
HCV inh: 1%; Vaccinia Venus: -7%; HCMV inh: -4; FMDV antiviral: -9%; Vaccinia mCherry: -7%

What do the screens show for `Cc1cccc(NC(=O)C[n+]2ccc(N(C)C)cc2)c1`?
HCV inh: -3%; HCMV inh: inconclusive; FMDV antiviral: -15%

Results for CC1CCN(CC(=O)n2c3c(c4ccccc42)CCCC3)CC1 ?
HCV inh: inconclusive; Vaccinia Venus: -8%; HCMV inh: 5; Vaccinia mCherry: -28%

Results for C/C(=N\Nc1ccc([N+](=O)[O-])cc1)c1ccc(N)cc1 ?
HCV inh: -20%; Vaccinia Venus: -1%; HCMV inh: 93; FMDV antiviral: 29%; Vaccinia mCherry: -23%

What do the screens show for `COc1cccc(CNC(=O)CSc2nnc(C)c3c(C)n(-c4ccccc4)nc23)c1OC`?
Vaccinia Venus: -7%; HCMV inh: -19; FMDV antiviral: inconclusive; Vaccinia mCherry: inactive

How did COCCn1cnc2cnc(Nc3cc(OC)c(OC)c(OC)c3)cc21 do in these assays?
HCMV inh: 30

How did COc1cc2sc3cc(NCc4ccc(C)o4)ccc3c(=O)c2cc1OC do in these assays?
HCV inh: 3.5µM*; Vaccinia Venus: -16%; HCMV inh: 210; FMDV antiviral: 37%; Vaccinia mCherry: inconclusive

What do the screens show for `COc1ccc(Cl)cc1NC(=O)CSc1cn(CC(=O)N2CCCCC2)c2ccccc12`?
Vaccinia Venus: -22%; HCMV inh: -72*; FMDV antiviral: inconclusive; Vaccinia mCherry: -2%

What do the screens show for `CCn1c(-c2ccc(N(C)C)cc2)nc2ccccc21`?
HCV inh: inconclusive; HCMV inh: -96*; FMDV antiviral: -27%

How did O=c1c2ccccc2[nH]c(=S)n1CCN1CCCCC1 do in these assays?
HCV inh: 8%; HCMV inh: 32; FMDV antiviral: -24%

What do the screens show for `O=C(Nc1ccc(Cl)cc1)/C(=C/c1cccc(O)c1)c1nc2ccccc2s1`?
HCV inh: 13µM*; Vaccinia Venus: 10µM*; HCMV inh: -98*; FMDV antiviral: 10µM*; Vaccinia mCherry: 11µM*

Results for CC(C)C[C@@H](COc1ccccc1)N1CCN(Cc2ccccc2)CCC1=O ?
HCV inh: -15%; Vaccinia Venus: -3%; HCMV inh: -102*; FMDV antiviral: -14%; Vaccinia mCherry: -21%

Results for CC(=O)Oc1c2c(c(CC=C(C)C)c3c1C(=O)C1=CC4CC5C(C)(C)OC(C/C=C(\C)C(=O)O)(C4=O)[C@]15O3)OC(C)(CCC=C(C)C)C=C2 (stereo partly specified) ?
Vaccinia Venus: inconclusive; FMDV antiviral: 4µM*; Vaccinia mCherry: 11µM*

How did Cc1ccc(SCCC(=O)N/N=C/c2ccccc2O)cc1 do in these assays?
HCV inh: inconclusive; Vaccinia Venus: 1%; HCMV inh: -85*; FMDV antiviral: 4%; Vaccinia mCherry: -26%

Results for CCOC(=O)c1ccc(NC(=S)N(CCN(C)C)Cc2cccs2)cc1 ?
HCV inh: -26%; Vaccinia Venus: -2%; HCMV inh: -61*; FMDV antiviral: 54%; Vaccinia mCherry: inconclusive

What do the screens show for `CCOC(=O)Cc1ccc(NC(=O)N(Cc2ccc(OC)cc2)C2CCN(C(C)=O)CC2)cc1`?
Vaccinia Venus: -2%; HCMV inh: -6; FMDV antiviral: -13%; Vaccinia mCherry: 3%

Results for CCC1C(=O)C(C)(C)C(=O)OC1c1ccc([N+](=O)[O-])cc1 (stereo unspecified) ?
HCV inh: -30%; Vaccinia Venus: -17%; HCMV inh: 59; FMDV antiviral: -18%; Vaccinia mCherry: -8%

What do the screens show for `CCCN1C(C(=O)c2ccccc2)=C(OC(=O)COc2ccccc2)c2ccccc2S1(=O)=O`?
Vaccinia Venus: inconclusive; HCMV inh: -88*; FMDV antiviral: -4%; Vaccinia mCherry: inconclusive

What do the screens show for `Cc1cccc(OCCSCc2nc3ccccc3[nH]2)c1`?
HCV inh: 6.3µM*; Vaccinia Venus: -18%; HCMV inh: 6; FMDV antiviral: inconclusive

How did COc1ccc(/C=N/NC(=O)c2cc3c(OC)ccc(OC)c3[nH]2)cc1O do in these assays?
HCV inh: inconclusive; Vaccinia Venus: inconclusive; HCMV inh: inconclusive; FMDV antiviral: -1%; Vaccinia mCherry: 7.1µM*
